Assay results reported in PubChem BioAssay (Tox21).
Results filed as inconclusive are left out. Entries that show only a call come without a potency. Activity calls are given as the source filed them. Unless noted, calls come from the whole dose curve; as a rule, active = well fitted curve in the direction sought with a large enough effect in the repeat runs; inconclusive = weak or mixed curves; inactive = no such curve, though single readings can be large; an effect the other way counts as inactive or inconclusive.

Assays:
[1] = qHTS assay to identify small molecule antagonists of the androgen receptor (AR) signaling pathway using the MDA cell line in the presence of 0.5 nM R1881 - cell viability counter screen (AID 1259242); note: nearly all actives have a fitted effect of over 45% in size
In short: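 Live-cell protease fluorescence, CellTiter-Fluor, 30 min at 37C. Cells: MDA-kb2, 3,000/well, preincubated 5 hr. Compounds plus 0.5 nM R1881 final, 16 hr, 37C, 0% CO2.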

[2] = qHTS assay to identify small molecule phospholipidosis (PLD) inducers (AID 1259344; active = well fitted curve in the direction sought with a large enough effect; an effect the other way counts as inactive or inconclusive)
In short: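 After 4 h attachment on collagen I, HepG2 cells were dosed with compound alongside LipidTOX Red, kept 24 h at 37 C, fixed, and imaged for lamellar phospholipid pits.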

[3] = qHTS assay to identify small molecule HDAC inhibitors (AID 1259364);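 note: wild-type HCT-116 cells with endogenous class I/II HDAC activity; top concentration of the series differs between compounds; nearly all actives have a fitted effect of over 45% in size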
In short: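 HCT-116 (wild type), 1,500 cells/well, overnight; compound 2 hr 37C 5% CO2; HDAC-Glo I/II reagent 30 min RT; luminescence readout.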

[4] = qHTS assay to identify small molecule agonists of the sonic hedgehog signaling (Shh) pathway - cell viability counter screen (AID 1259366); note: nearly all actives have a fitted effect of over 50% in size
In short: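 NIH/3T3-derived 3T3 Gli1-Luc cells (stable Gli1-responsive firefly luciferase reporter) were seeded, rested 4 hr at 37 C/5% CO2, then exposed to compounds in DMSO for 24 hr; viability was read by CellTiter-Fluor fluorescence in the same wells.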

[5] = qHTS assay to identify small molecule antagonists of the sonic hedgehog signaling (Shh) pathway - cell viability counter screen (AID 1259367); note: nearly all actives have a fitted effect of over 55% in size
In short: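 Conditioned medium drove Shh signaling in 3T3 Gli1-Luc cells exposed to compounds at 37C and 5% CO2. Viability was determined from CellTiter-Fluor fluorescence, with reagent incubated 1 hr after 23 hr of treatment.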

[6] = qHTS assay to identify small molecule agonists of the sonic hedgehog signaling (Shh) pathway (AID 1259368; calls by dose curve; note: series mostly up to about 92 µM; nearly all actives have a fitted effect of over 15% in size)
In short: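 Read-out: firefly luciferase luminescence from a Gli1 response element reporter stably integrated in NIH/3T3-derived 3T3Gli1-Luc cells, measured 30 min at room temperature after reagent addition. Compound exposure lasted 24 hr at 37 C, 5% CO2.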

[7] = qHTS assay to identify small molecule antagonists of the sonic hedgehog signaling (Shh) pathway (AID 1259369; calls by dose curve; note: nearly all actives have a fitted effect of over 45% in size; note: potency is the fitted concentration of half-maximal effect)
In short: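 Luminescence readout: firefly Luc under Gli1 response element in 3T3Gli1-Luc cells (NIH/3T3 clone). Antagonist mode, stimulation by conditioned medium; compound exposure 24hr at 37 C, 5% CO2.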

[8] = target: Estrogen receptor (Homo sapiens) (UniProt P03372); assay: qHTS assay to identify small molecule antagonists of the estrogen receptor alpha (ER-alpha) signaling pathway using the BG1 cell line in the presence of 0.1 nM 17-beta-estradiol (AID 1259244); note: nearly all actives have a fitted effect of over 50% in size; note: potency is the fitted concentration of half-maximal effect
In short: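 Luminescence after ONE-Glo (30 min, room temperature) measured ERE-luciferase activity in VM7Luc4E2 cells treated 22 h with compound and 0.1 nM final 17beta-estradiol as stimulator.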

[9] = qHTS assay to identify small molecule HDAC inhibitors - cell viability counter screen (AID 1259365); note: nearly all actives have a fitted effect of over 50% in size; note: potency is the fitted concentration of half-maximal effect
In short: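 Wild-type HCT-116 cells were seeded at 1,500 per well, incubated overnight at 37 C, then exposed to compounds in DMSO for 2hr. Viability was read by CellTiter-Glo luminescence after 30min at room temperature.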

[10] = target: Androgen receptor (Homo sapiens) (UniProt P10275); assay: qHTS assay to identify small molecule antagonists of the androgen receptor (AR) signaling pathway using the MDA cell line in the presence of 0.5 nM R1881 (AID 1259243); note: potency is the fitted concentration of half-maximal effect; nearly all actives have a fitted effect of over 50% in size
In short: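 MDA-kb2, MMTV-luc (AR/GR elements); 3,000 cells/well; cpd + 0.5 nM R1881 final; 16 hr 37C, 0% CO2; ONE-Glo 30 min RT; luminescence.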

Estrogen receptor (Homo sapiens), sequence (P03372 whole entry, looked up): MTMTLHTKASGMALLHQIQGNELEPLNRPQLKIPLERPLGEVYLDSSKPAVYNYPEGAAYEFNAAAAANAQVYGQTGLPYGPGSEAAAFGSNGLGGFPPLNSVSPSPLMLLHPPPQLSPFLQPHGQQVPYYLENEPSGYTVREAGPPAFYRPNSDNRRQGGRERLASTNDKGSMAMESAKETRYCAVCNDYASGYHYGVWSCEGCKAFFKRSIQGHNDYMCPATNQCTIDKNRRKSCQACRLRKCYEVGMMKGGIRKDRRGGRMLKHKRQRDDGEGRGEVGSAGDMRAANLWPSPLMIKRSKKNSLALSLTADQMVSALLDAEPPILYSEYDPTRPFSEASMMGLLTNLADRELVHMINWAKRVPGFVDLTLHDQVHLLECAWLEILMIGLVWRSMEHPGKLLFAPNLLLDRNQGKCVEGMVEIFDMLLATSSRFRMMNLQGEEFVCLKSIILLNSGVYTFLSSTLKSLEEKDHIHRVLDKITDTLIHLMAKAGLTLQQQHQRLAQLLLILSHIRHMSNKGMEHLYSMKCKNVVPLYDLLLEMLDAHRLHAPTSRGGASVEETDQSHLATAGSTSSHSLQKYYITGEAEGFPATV
Androgen receptor (Homo sapiens), sequence (P10275 whole entry, looked up): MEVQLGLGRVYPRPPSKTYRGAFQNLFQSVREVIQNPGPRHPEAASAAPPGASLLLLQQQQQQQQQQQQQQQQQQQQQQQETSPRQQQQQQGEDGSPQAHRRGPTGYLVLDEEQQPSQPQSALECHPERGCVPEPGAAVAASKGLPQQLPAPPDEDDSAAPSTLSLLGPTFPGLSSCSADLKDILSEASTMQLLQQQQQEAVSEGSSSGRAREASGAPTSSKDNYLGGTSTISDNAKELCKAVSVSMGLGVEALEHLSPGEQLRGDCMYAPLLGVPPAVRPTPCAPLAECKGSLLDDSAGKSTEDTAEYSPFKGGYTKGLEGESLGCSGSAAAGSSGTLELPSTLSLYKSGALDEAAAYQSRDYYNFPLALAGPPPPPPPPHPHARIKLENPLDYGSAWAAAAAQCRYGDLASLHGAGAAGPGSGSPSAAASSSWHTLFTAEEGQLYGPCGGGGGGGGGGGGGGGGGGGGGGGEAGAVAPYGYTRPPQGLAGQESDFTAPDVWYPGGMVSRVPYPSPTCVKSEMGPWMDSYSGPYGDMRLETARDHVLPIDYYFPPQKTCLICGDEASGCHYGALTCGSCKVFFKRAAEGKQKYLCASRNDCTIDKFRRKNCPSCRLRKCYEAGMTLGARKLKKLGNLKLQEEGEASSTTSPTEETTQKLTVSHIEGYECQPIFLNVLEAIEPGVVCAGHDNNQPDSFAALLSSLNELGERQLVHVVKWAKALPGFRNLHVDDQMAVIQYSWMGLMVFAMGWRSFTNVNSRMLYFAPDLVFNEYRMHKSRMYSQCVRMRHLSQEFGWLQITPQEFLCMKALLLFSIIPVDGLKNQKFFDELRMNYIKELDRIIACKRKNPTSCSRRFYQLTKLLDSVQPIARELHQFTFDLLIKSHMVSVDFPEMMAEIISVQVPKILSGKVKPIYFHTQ

SMILES: CNC(C)(C)Cc1ccccc1
- Potency [1]: inactive
- outcome [2]: inactive
- Potency [3]: inactive
- Potency [4]: inactive
- Potency [5]: inactive
- Potency [6]: inactive
- Potency [7]: inactive

SMILES: ClC(Cl)C(Cl)(Cl)Cl
- Potency [1]: inactive
- Potency [8]: inactive
- Potency [3]: inactive
- Potency [4]: inactive
- Potency [5]: inactive
- Potency [6]: inactive
- Potency [7]: inactive

SMILES: CC(Cl)CCl (stereo not given)
- Potency [1]: inactive
- Potency [8]: inactive
- Potency [3]: inactive
- Potency [9]: inactive
- Potency [5]: inactive
- Potency [6]: inactive

SMILES: CCCCN(CCCC)C(=S)S
- Potency [1]: inactive
- Potency [8]: inactive
- Potency [3]: inactive
- Potency [9]: inactive
- Potency [6]: inactive
- Potency [7]: inactive

SMILES: O=C(Cl)c1ccccc1F
- Potency [1]: inactive
- Potency [8]: inactive
- Potency [3]: inactive
- Potency [4]: inactive
- Potency [5]: inactive
- Potency [6]: inactive
- Potency [7]: inactive

SMILES: O=S(=O)(O)F
- Potency [1]: inactive
- Potency [8]: inactive
- Potency [3]: inactive
- Potency [9]: inactive
- Potency [5]: inactive
- Potency [6]: inactive
- Potency [7]: inactive

SMILES: O=C1C[C@@H]2OCC=C3CN4CC[C@]56c7ccccc7N1[C@H]5[C@H]2[C@H]3C[C@H]46
- Potency [1]: inactive
- outcome [2]: inactive
- Potency [3]: inactive
- Potency [9]: inactive
- Potency [6]: inactive

SMILES: COP(=S)(OC)Oc1nc(Cl)c(Cl)cc1Cl
- Potency [1]: inactive
- Potency [8]: inactive
- Potency [3]: inactive
- Potency [5]: inactive
- Potency [6]: inactive

SMILES: COc1cnc(OC)n2nc(NS(=O)(=O)c3c(OCC(F)F)cccc3C(F)(F)F)nc12
- Potency [1]: inactive
- Potency [8]: inactive
- Potency [3]: inactive
- Potency [4]: inactive
- Potency [5]: inactive
- Potency [6]: inactive
- Potency [7]: inactive

SMILES: CSC(C)(C)/C=N/O
- Potency [1]: inactive
- Potency [8]: inactive
- Potency [3]: inactive
- Potency [4]: inactive
- Potency [6]: inactive
- Potency [7]: inactive

SMILES: C=CC(=O)[O][Sn]([CH2]CCC)([CH2]CCC)[CH2]CCC
- Potency [10]: 0.545 µM (active)
- Potency [8]: 1.72 µM (active)
- Potency [3]: inactive
- Potency [9]: 19.3 µM (active)
- Potency [6]: inactive
- Potency [7]: 0.486 µM (active)

SMILES: COC(=O)c1cc(Oc2ccc(Cl)cc2Cl)ccc1[N+](=O)[O-]
- Potency [1]: inactive
- Potency [3]: inactive
- Potency [9]: inactive
- Potency [5]: inactive
- Potency [6]: inactive
- Potency [7]: inactive

SMILES: CC(=O)C(Cl)C(=O)N(C)C (stereo not given)
- Potency [1]: inactive
- Potency [3]: inactive
- Potency [5]: inactive
- Potency [6]: inactive
- Potency [7]: inactive
